{"source": "PubChem BioAssay AID1159580", "about": "(chemical genetic matrix, 2015)", "experiment": "chemical genetic growth profiling, strain panel (AID 1159580);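 also: tested at 20 µM; growth read once vehicle control cultures reached saturation at 30 °C; 1 = growth at the plate median or of vehicle wells; lower values mean less growth of the strain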", "settings": "S. cerevisiae deletion strains, growth OD", "note": "Where “and” joins values, the source holds several entries; their conditions need not be identical. Equal values may be shown once. In all, about 5,500 compounds went through this assay and about 2,000 (36%) were called active. About 18% were inconclusive and are not listed. Rule as the data show it: active = normalized growth mostly below about 0.91 (no sharp cut-off); inconclusive = no clear call, values can overlap the other calls; inactive = mostly above about 0.92. The list shows a part of the results.", "data": [{"smiles": "O=C(OC[C@H]1O[C@H](OC(=O)c2cc(O)c(O)c(OC(=O)c3cc(O)c(O)c(O)c3)c2)[C@H](OC(=O)c2cc(O)c(O)c(OC(=O)c3cc(O)c(O)c(O)c3)c2)[C@@H](OC(=O)c2cc(O)c(O)c(OC(=O)c3cc(O)c(O)c(O)c3)c2)[C@@H]1OC(=O)c1cc(O)c(O)c(OC(=O)c2cc(O)c(O)c(O)c2)c1)c1cc(O)c(O)c(OC(=O)c2cc(O)c(O)c(O)c2)c1", "values": [{"measurement": "normalized growth", "setting": "locus YAL013W, strain DEP1, stronger effect = lower value", "result": "0.088 (active)"}, {"measurement": "normalized growth", "setting": "locus YAL021C, strain ccr4, stronger effect = lower value", "result": "0.273 (active)"}, {"measurement": "normalized growth", "setting": "locus YAL026C, strain drs2, stronger effect = lower value", "result": "0.572 (active)"}, {"measurement": "normalized growth", "setting": "locus YAL030W, strain snc1, stronger effect = lower value", "result": "0.889 (active)"}, {"measurement": "normalized growth", "setting": "locus YBL061C, strain skt5, stronger effect = lower value", "result": "0.68 (active)"}, {"measurement": "normalized growth", "setting": "locus YBR009C, strain hhf1, stronger effect = lower value", "result": "0.788 (active)"}, {"measurement": "normalized growth", "setting": "locus YBR021W, strain FUR4, stronger effect = lower value", "result": "0.148 (active)"}, {"measurement": "normalized growth", "setting": "locus YBR023C, strain chs3, stronger effect = lower value", "result": "0.537 (active)"}, {"measurement": "normalized growth", "setting": "locus YBR171W, strain sec66, stronger effect = lower value", "result": "0.931 (inactive)"}, {"measurement": "normalized growth", "setting": "locus YBR229C, strain ROT2, stronger effect = lower value", "result": "0.0601 (active)"}, {"measurement": "normalized growth", "setting": "locus YBR231C, strain swc5, stronger effect = lower value", "result": "0.581 (active)"}, {"measurement": "normalized growth", "setting": "locus YBR279W, strain paf1, stronger effect = lower value", "result": "0.686 (active)"}, {"measurement": "normalized growth", "setting": "locus YCL011C, strain gbp2, stronger effect = lower value", "result": "0.782 (active)"}, {"measurement": "normalized growth", "setting": "locus YCL016C, strain dcc1, stronger effect = lower value", "result": "0.735 (active)"}, {"measurement": "normalized growth", "setting": "locus YCL029C, strain bik1, stronger effect = lower value", "result": "0.0912 (active)"}, {"measurement": "normalized growth", "setting": "locus YCL061C, strain MRC1, stronger effect = lower value", "result": "0.759 (active)"}, {"measurement": "normalized growth", "setting": "locus YCL069W, strain vba3, stronger effect = lower value", "result": "0.8 (active)"}, {"measurement": "normalized growth", "setting": "locus YCR088W, strain abp1, stronger effect = lower value", "result": "0.834 (active)"}, {"measurement": "normalized growth", "setting": "locus YDL005C, strain med2, stronger effect = lower value", "result": "1.02 (inactive)"}, {"measurement": "normalized growth", "setting": "locus YDL035C, strain GPR1, stronger effect = lower value", "result": "0.0826 (active)"}, {"measurement": "normalized growth", "setting": "locus YDL040C, strain nat1, stronger effect = lower value", "result": "0.824 (active)"}, {"measurement": "normalized growth", "setting": "locus YDL074C, strain BRE1, stronger effect = lower value", "result": "0.148 (active)"}, {"measurement": "normalized growth", "setting": "locus YDL101C, strain DUN1, stronger effect = lower value", "result": "0.0829 (active)"}, {"measurement": "normalized growth", "setting": "locus YDL134C, strain PPH21, stronger effect = lower value", "result": "0.0788 (active)"}, {"measurement": "normalized growth", "setting": "locus YDL185W, strain tfp1, stronger effect = lower value", "result": "0.0903 (active)"}, {"measurement": "normalized growth", "setting": "locus YDL192W, strain arf1, stronger effect = lower value", "result": "0.0892 (active)"}, {"measurement": "normalized growth", "setting": "locus YDR001C, strain nth1, stronger effect = lower value", "result": "0.998 (inactive)"}, {"measurement": "normalized growth", "setting": "locus YDR069C, strain doa4, stronger effect = lower value", "result": "0.524 (active)"}, {"measurement": "normalized growth", "setting": "locus YDR101C, strain arx1, stronger effect = lower value", "result": "0.0922 (active)"}, {"measurement": "normalized growth", "setting": "locus YDR137W, strain rgp1, stronger effect = lower value", "result": "0.327 (active)"}, {"measurement": "normalized growth", "setting": "locus YDR150W, strain NUM1, stronger effect = lower value", "result": "0.0891 (active)"}, {"measurement": "normalized growth", "setting": "locus YDR159W, strain sac3, stronger effect = lower value", "result": "0.66 (active)"}, {"measurement": "normalized growth", "setting": "locus YDR162C, strain NBP2, stronger effect = lower value", "result": "0.079 (active)"}, {"measurement": "normalized growth", "setting": "locus YDR195W, strain ref2", "result": "0.839 (active)"}, {"measurement": "normalized growth", "setting": "locus YDR297W, strain sur2, stronger effect = lower value", "result": "0.823 (active)"}, {"measurement": "normalized growth", "setting": "locus YDR318W, strain mcm21, stronger effect = lower value", "result": "0.0987 (active)"}, {"measurement": "normalized growth", "setting": "locus YDR334W, strain swr1, stronger effect = lower value", "result": "0.632 (active)"}, {"measurement": "normalized growth", "setting": "locus YDR335W, strain msn5, stronger effect = lower value", "result": "0.747 (active)"}, {"measurement": "normalized growth", "setting": "locus YDR388W, stronger effect = lower value", "result": "0.0902 (active)"}, {"measurement": "normalized growth", "setting": "locus YDR392W, strain spt3, stronger effect = lower value", "result": "0.742 (inactive)"}, {"measurement": "normalized growth", "setting": "locus YDR502C, strain sam2, stronger effect = lower value", "result": "0.101 (active)"}, {"measurement": "normalized growth", "setting": "locus YEL003W, strain gim4, stronger effect = lower value", "result": "0.748 (active)"}, {"measurement": "normalized growth", "setting": "locus YEL037C, strain rad23, stronger effect = lower value", "result": "0.771 (active)"}, {"measurement": "normalized growth", "setting": "locus YEL061C, strain CIN8 (second series), stronger effect = lower value", "result": "0.926 (inactive)"}, {"measurement": "normalized growth", "setting": "locus YEL061C, strain CIN8, stronger effect = lower value", "result": "0.0806 (active)"}, {"measurement": "normalized growth", "setting": "locus YER015W, strain faa2, stronger effect = lower value", "result": "0.531 (active)"}, {"measurement": "normalized growth", "setting": "locus YER016W, strain bim1, stronger effect = lower value", "result": "0.8 (active)"}, {"measurement": "normalized growth", "setting": "locus YER110C, stronger effect = lower value", "result": "0.111 (active)"}, {"measurement": "normalized growth", "setting": "locus YER111C, strain swi4, stronger effect = lower value", "result": "0.404 (active)"}, {"measurement": "normalized growth", "setting": "locus YER155C, strain BEM2 (second series), stronger effect = lower value", "result": "0.99 (inactive)"}, {"measurement": "normalized growth", "setting": "locus YER155C, strain BEM2, stronger effect = lower value", "result": "0.112 (active)"}, {"measurement": "normalized growth", "setting": "locus YER167W, strain BCK2, stronger effect = lower value", "result": "0.0894 (active)"}, {"measurement": "normalized growth", "setting": "locus YFR010W, strain ubp6, stronger effect = lower value", "result": "0.701 (active)"}, {"measurement": "normalized growth", "setting": "locus YGL078C, strain dbp3, stronger effect = lower value", "result": "0.0891 (active)"}, {"measurement": "normalized growth", "setting": "locus YGL086W, strain mad1, stronger effect = lower value", "result": "0.0871 (active)"}, {"measurement": "normalized growth", "setting": "locus YGL167C, strain pmr1, stronger effect = lower value", "result": "0.724 (active)"}, {"measurement": "normalized growth", "setting": "locus YGL173C, strain kem1, stronger effect = lower value", "result": "0.54 (active)"}, {"measurement": "normalized growth", "setting": "locus YGL227W, strain vid30, stronger effect = lower value", "result": "1 (inactive)"}, {"measurement": "normalized growth", "setting": "locus YGL240W, strain doc1, stronger effect = lower value", "result": "0.979 (inactive)"}, {"measurement": "normalized growth", "setting": "locus YGL248W, strain PDE1, stronger effect = lower value", "result": "0.0713 (active)"}, {"measurement": "normalized growth", "setting": "locus YGL253W, strain hxk2, stronger effect = lower value", "result": "0.796 (active)"}, {"measurement": "normalized growth", "setting": "locus YGR078C, strain PAC10, stronger effect = lower value", "result": "0.084 (active)"}, {"measurement": "normalized growth", "setting": "locus YGR135W, strain pre9, stronger effect = lower value", "result": "0.0994 (active)"}, {"measurement": "normalized growth", "setting": "locus YGR229C, strain SMI1, stronger effect = lower value", "result": "0.102 (active)"}, {"measurement": "normalized growth", "setting": "locus YGR252W, strain gcn5, stronger effect = lower value", "result": "0.231 (active)"}, {"measurement": "normalized growth", "setting": "locus YHR013C, strain ard1, stronger effect = lower value", "result": "0.597 (active)"}, {"measurement": "normalized growth", "setting": "locus YHR027C, strain rpn1, stronger effect = lower value", "result": "0.455 (active)"}, {"measurement": "normalized growth", "setting": "locus YHR030C, strain SLT2, stronger effect = lower value", "result": "0.0838 (active) and 1.05 (inactive)"}, {"measurement": "normalized growth", "setting": "locus YHR079C, strain IRE1 (second series), stronger effect = lower value", "result": "0.0958 (active)"}, {"measurement": "normalized growth", "setting": "locus YHR079C, strain IRE1, stronger effect = lower value", "result": "1.05 (inactive)"}, {"measurement": "normalized growth", "setting": "locus YHR094C, strain hxt1, stronger effect = lower value", "result": "0.0909 (active)"}, {"measurement": "normalized growth", "setting": "locus YHR129C, strain ARP1, stronger effect = lower value", "result": "0.105 (active)"}, {"measurement": "normalized growth", "setting": "locus YHR142W, strain chs7, stronger effect = lower value", "result": "0.535 (active)"}, {"measurement": "normalized growth", "setting": "locus YHR200W, strain rpn10, stronger effect = lower value", "result": "0.0922 (active)"}, {"measurement": "normalized growth", "setting": "locus YIL066C, strain RNR3, stronger effect = lower value", "result": "0.0729 (active)"}, {"measurement": "normalized growth", "setting": "locus YIL073C, strain SPO22, stronger effect = lower value", "result": "0.167 (active)"}, {"measurement": "normalized growth", "setting": "locus YIL125W, strain kgd1, stronger effect = lower value", "result": "0.0846 (active)"}, {"measurement": "normalized growth", "setting": "locus YIR030C, strain dcg1, stronger effect = lower value", "result": "0.0869 (active)"}, {"measurement": "normalized growth", "setting": "locus YJL092W, strain hpr5, stronger effect = lower value", "result": "0.866 (active)"}, {"measurement": "normalized growth", "setting": "locus YJL095W, strain BCK1 (second series), stronger effect = lower value", "result": "0.789 (active)"}, {"measurement": "normalized growth", "setting": "locus YJL095W, strain BCK1, stronger effect = lower value", "result": "0.0975 (active) and 1.03 (inactive)"}, {"measurement": "normalized growth", "setting": "locus YJL115W, strain asf1, stronger effect = lower value", "result": "0.979 (inactive)"}, {"measurement": "normalized growth", "setting": "locus YJL129C, strain trk1, stronger effect = lower value", "result": "0.872 (inactive)"}, {"measurement": "normalized growth", "setting": "locus YJL134W, strain LCB3, stronger effect = lower value", "result": "0.0741 (active)"}, {"measurement": "normalized growth", "setting": "locus YJL154C, strain vps35, stronger effect = lower value", "result": "0.965 (inactive)"}, {"measurement": "normalized growth", "setting": "locus YJL164C, strain tpk1, stronger effect = lower value", "result": "0.781 (active)"}, {"measurement": "normalized growth", "setting": "locus YJL166W, strain qcr8, stronger effect = lower value", "result": "0.839 (active)"}, {"measurement": "normalized growth", "setting": "locus YJL168C, strain set2, stronger effect = lower value", "result": "0.087 (active)"}, {"measurement": "normalized growth", "setting": "locus YJL187C, strain SWE1 (second series), stronger effect = lower value", "result": "0.0725 (active)"}, {"measurement": "normalized growth", "setting": "locus YJR043C, strain POL32, stronger effect = lower value", "result": "0.101 (active)"}, {"measurement": "normalized growth", "setting": "locus YJR066W, strain TOR1, stronger effect = lower value", "result": "0.967 (inactive)"}]}]}
